Experimental data as given in ChEMBL document CHEMBL3988442, “University of Dundee, Small-Polar-MMV Screening Library” (2021).

Target: AMP-activated protein kinase, AMPK (Homo sapiens) (UniProt P54646+O43741+P54619+Q9UGJ0+Q9Y478+Q13131+Q9UGI9)
Test: AMP-dependent Kinase enzyme assay. An in vitro enzyme assay that detects ADP turnover that is directly proportional to AMPK activity. This uses naive AMPK that is activated during the assay with MK-8722
Format: functional
Design: scale not given: direction of the effect not stated beside the values
Settings: 30 µM

Structure (SMILES) | Percent Effect
CC(C)c1cc(C2CCN(C(=O)Cn3cnnn3)CC2)[nH]n1 | 12.8%
CCOCCC(=O)Nc1cccc(Cl)c1C(N)=O | 1.82%
Cc1cnc(C(NC(=O)NCc2nc(C3CC3)no2)C2CC2)s1 (centres undefined) | 0.145%
O=C(NC1CCN(C2CC2)C1)c1cn(-c2ccc(F)cc2)nn1 (centres undefined) | -3.53%
Cc1cc(N2CCC(n3cc(CN4CCNCC4)nn3)CC2)ccn1 | -7.65%
CN(Cc1cn(C2CCNCC2)nn1)CC1CCCO1 (centres undefined) | 3.31%
COc1cc(OC)cc(-c2cccc3c2OC(CN)C3)c1 (centres undefined) | -5.59%
Cc1n[nH]c(C)c1CCNC(=O)Nc1ccc(S(C)(=O)=O)cc1 | 4.13%
COc1cc(NC2CCCN(c3ncccn3)C2)cc(OC)c1 (centres undefined) | -64.1%
NC(=O)CCC1CCCN(Cc2cnc(N3CCCCC3)nc2)C1 (centres undefined) | 7.08%
CC(C)c1nc(CN2CCN(C(=O)OC(C)(C)C)C(C)C2)no1 (centres undefined) | 1.33%
COc1cc(CNC(=O)COC2CCCC2)ccc1O | 3.23%
CCc1nnc(C(C)N2CCN(CCC(=O)NC3CC3)CC2)o1 (centres undefined) | 8.34%
O=C(CC1COCCN1)N1CCCN(C2Cc3ccccc3C2)CC1 (centres undefined) | -11.6%
FC(F)(F)Oc1cccc(CNCc2ccc(-n3cncn3)nc2)c1 | 12.8%
Cc1nn(C)c(Cl)c1C(=O)NCC1(C(N)=O)CCOCC1 | -1.15%
C=C(C)Cn1nc(C)c(CN2CCN(C3CCCCC3)C(=O)C2)c1C | 10.7%
O=C(C1CC(c2cccc(F)c2)=NO1)N1CCc2ccccc21 (centres undefined) | 13.6%
COCCN(C)C(=O)NCCc1coc(-c2ccc(C)cc2)n1 | -3.83%
